This note sets out measurements from ChEMBL document CHEMBL3988442, “University of Dundee, Small-Polar-MMV Screening Library” (2021).

Screen size: about 38,000 compounds; about 1,200 (3.2%) showed an effect of 50% or more. The median lay at about -58%. Many of the other results were omitted from the sample, so strong results are more common in it than they were.

The subject of this assay is Plasmodium falciparum. The assay can be described thus: Calibr Malaria Delayed Death Assay SOP. Further details: scale not given: in the data most compounds retested in dose-response had high values. Conditions: concentration 4.99e-06 (unit not given; other assays of the set use mol/L). The format is functional, organism-based.
Regarding `O=C(NCCCN1CCCC1=O)c1nc(-c2ccc3cc[nH]c3c2)no1`, the “Percent Effect” value stood at -52.39%.
The same measure for `Cc1noc([C@@]23CCO[C@@H]2CCN(S(=O)(=O)c2cccnc2)C3)n1`: -112.8%; for `O=C(O)C(F)(F)F.O=C(c1ncccn1)N1C[C@H]2CCC[C@@]2(COc2ccccn2)C1`: 12.48%.
As for `Cn1nc(CN2CCC(c3ccncc3)CC2)c2c(Cl)cccc21`, the “Percent Effect” value is recorded as -16.19%.
For the molecule `Cc1noc(C)c1CN1CCCCC1CCc1ccc(O)cc1` (stereo not given), the “Percent Effect” value is 50.08%.
Turning to `Cc1cc(N2CCCN(c3ccnc(C)c3)CC2)ccn1`, the “Percent Effect” value was -92.15%.
In the case of `OCC1COCCN(Cc2cc(C3CCCCC3)no2)C1` (stereo not given), the “Percent Effect” value is reported as -120.4%.
`CN(C)S(=O)(=O)N1CC[C@]2(O)CCN(CCc3cccc(F)c3)C[C@@H]2C1`: the “Percent Effect” value was 52.04%.
As to `CCCc1cncnc1N1CCC(NCc2ccc(O)cc2)CC1`, the “Percent Effect” value was 48.9%.
Turning to `COc1ccc(C[C@H]2CN(c3nnc(C)s3)CC[C@H]2OC)cc1.O=C(O)C(F)(F)F`, the “Percent Effect” value is recorded as -6.177%.
Turning to `CC(C)(C)OC(=O)N1CCCN(Cc2ccon2)c2ccccc21`, the “Percent Effect” value was determined as 84.05%.
On to `COc1ccc2c(c1)C(NCCc1ncc(C)s1)CCCO2` (stereo not given), for which the “Percent Effect” value was determined as -37.71%.
On to `CCC(c1ccc(F)cc1F)N1CCN(CCO)CC1` (stereo not given), for which the “Percent Effect” value was 33.11%.
For `c1ccn2c(C3CCCN(c4ncnc5c4CCNC5)C3)nnc2c1` (stereo not given), the “Percent Effect” value was 74.94%.
Turning to `COc1ccc([C@@H]2NC(=O)N[C@H]3OCCC[C@H]32)cc1`, the “Percent Effect” value is reported as 13.26%.
In the case of `COc1cc(CN2CCCC2)ccc1OC12CCCN(CC1)C2` (stereo not given), the “Percent Effect” value was -168.7%.
As to `COc1cc(N2CCC3(CCCN(Cc4ccccn4)C3)C2)ncn1.O=C(O)C(F)(F)F` (stereo not given), the “Percent Effect” value is on record as -7.04%.
As for `FC1(F)CCNCC12CCN(c1ncccn1)C2` (stereo not given), the “Percent Effect” value is recorded as 17.29%.
As for `O=C(c1ccco1)N1C[C@H]2CN(Cc3cccc(F)c3)C(=O)[C@H]2C1`, the “Percent Effect” value was -97.73%.
Turning to `Cc1ccccc1CN1C[C@@H](CN(C)CCO)[C@@H](CO)C1`, the “Percent Effect” value is given as 6.489%.
`O=C(Nc1ccccc1Oc1cccc(F)c1)C1CCS(=O)(=O)C1` (stereo not given): the “Percent Effect” value was -81.74%.
For the molecule `CN(Cc1ccco1)[C@@H]1CN(Cc2cccnc2)C[C@@H]2CCCO[C@@H]21.O=C(O)C(F)(F)F.O=C(O)C(F)(F)F.O=C(O)C(F)(F)F`, the “Percent Effect” value is 27.09%.
The same measure for `CC(=O)N(Cc1noc(C)n1)C1CCN(CC2CCCC2)C1` (stereo not given): -72.7%; for `COc1ccc2ccccc2c1CNCC1CCS(=O)(=O)C1.Cl` (stereo not given): 66.1%.
Then `CC(=O)N1CCCN(C(=O)NCc2cc[nH]n2)CC1`, with -10.61%; and `CC1CN(CC(=O)NCc2ccc(F)cc2)CCN1c1nccs1` (stereo not given), with -59.43%; and `CC(Nc1nc(-c2ccncc2)nc2c1CCNC2)c1ccccc1` (stereo not given), with 70.67%.
Take `COc1cccc(CN(C)Cc2nc(C(C)C)no2)c1`: the “Percent Effect” value is reported as -65.15%.
`Cn1cc(CNCCC(=O)NCc2ccccc2)c(-c2cccnc2)n1`: the “Percent Effect” value was -26.7%.
With `Cc1cc(F)ccc1N1CCC(N2C[C@@H](C)[C@@](C)(O)C2)CC1`, the “Percent Effect” value was 37.17%.
Turning to `CC(c1ccc(F)cc1F)N1CCN(CCN2CCCC2=O)CC1` (stereo not given), the “Percent Effect” value is -15.63%.
As to `CC1(C)COCCN1C(=O)c1ccc(Cn2cncn2)cc1`, the “Percent Effect” value is recorded as -28.18%.
Then `Cc1cnc(N2C[C@H]3CCN(CC4CC4)C[C@@H]3C2)nc1.O=C(O)C(F)(F)F`, with 37.51%; and `O=C(O)C(F)(F)F.c1cnc(NC2COC3(CCN(Cc4cccs4)CC3)C2)nc1` (stereo not given), with -52.55%.
Regarding `COc1cc(F)ccc1-c1cc(N)ccn1`, the “Percent Effect” value is 50.95%.
As to `COc1ccc(CCN(C)C(=O)CN2C(=O)OC[C@@H]2C(C)C)cc1OC`, the “Percent Effect” value was -25.4%.
For the molecule `Cc1nnc(C(C)NCC2(c3ccc(Cl)cc3)CCCC2)o1` (stereo not given), the “Percent Effect” value turned out to be -5.972%.
Then `Cc1csc(NC(=O)C2CCN(Cc3cccc4c3OCCO4)CC2)n1`, with -33.92%.
In the case of `CN(CC1CCCN1C)c1nccc(C2CCCC2)n1` (stereo not given), the “Percent Effect” value worked out at 7.396%.
The same measure for `Cc1nn(C)c(C)c1C1CCCN1CCCc1nc2ccccc2o1` (stereo not given): 18.49%.
For the molecule `CCC[C@@H]1CN(C(=O)c2cc(-c3cccs3)n(C)n2)C[C@H]1N(C)C`, the “Percent Effect” value was -67.73%.
Take `c1cnn(CCNCc2cnc(N3CCOCC3)nc2)c1`: the “Percent Effect” value is on record as -160.5%.
Regarding `CC(C)N1CCC2(CC1)C(=O)N(c1cccnc1)c1ccc(F)cc12.Cl`, the “Percent Effect” value was determined as 64.31%.
Then `Cc1nc2c(c(N3CCC(CCn4cccn4)CC3)n1)CCNCC2`, with 39.53%; and `CNC(=O)c1cc2c(nc1NCC1CC1)CCN(c1ncccn1)CC2`, with -64.19%.
Take `CC(c1ccc(F)cc1F)N1CCN(Cc2nccn2C)CC1` (stereo not given): the “Percent Effect” value was -23.71%.
As for `Cc1n[nH]cc1CNC(=O)Nc1cccc(OCC(F)(F)F)c1`, the “Percent Effect” value is -36.62%.
Turning to `CC(CNC(=O)NCc1ccoc1)N1CCc2sccc2C1` (stereo not given), the “Percent Effect” value is -8.458%.
Then `N#CCCN(C(=O)CN1CCCC1c1ccccc1Cl)c1ccccc1` (stereo not given), with 38.72%; and `CC(C)NC(=O)NC[C@H]1C[C@@H]2CCN1C[C@@H]2CN(C)c1ccccc1`, with -39.27%.
For the molecule `CN(Cc1ccsc1)C(=O)CNC(=O)N1CCc2ccccc2C1`, the “Percent Effect” value is recorded as -30.75%.
On to `CCOC(=O)N[C@H]1C[C@@H](C(=O)NCCc2cccc(Cl)c2)N(C)C1`, for which the “Percent Effect” value is reported as -112.6%.
Take `Clc1snnc1CN1CCCC1Cn1cncn1` (stereo not given): the “Percent Effect” value is given as -22.89%.
As to `COc1ccc(CN2CCC(C(N)=O)CC2)cc1SC(F)(F)F`, the “Percent Effect” value was 63.84%.
In the case of `O=C1N(Cc2cccc(F)c2F)CCCC1(O)CNCc1ccccn1` (stereo not given), the “Percent Effect” value is 0.3162%.
As to `O=C(C1=CCCC1)N1C[C@@H]2COC[C@]2(COCC2CC2)C1`, the “Percent Effect” value was -77.68%.
Take `O=C(NC1CCN(CC2CC2)C1)c1ccc(C(=O)c2cc[nH]c2)cc1` (stereo not given): the “Percent Effect” value is listed as -13.77%.
For the molecule `CC(CN1CCOC1=O)NC(=O)c1cccc2cc[nH]c12` (stereo not given), the “Percent Effect” value is reported as -144.8%.
The same measure for `CN(C)c1ccc(C(=O)N2CCN(Cc3cscn3)CC2)cc1F`: -147.3%.
For the molecule `COc1ccc(CN2CC(O)CN(C(=O)OCC(C)C)CC2=O)cc1` (stereo not given), the “Percent Effect” value is -72.03%.
The same measure for `CN(C)CC1(O)CCN(S(=O)(=O)c2ccc(Cl)cc2)C1` (stereo not given): 40.17%.
For the molecule `O[C@H]1[C@H](n2cc(-c3cccnc3)nn2)c2ccccc2C12CCNCC2`, the “Percent Effect” value is -21.88%.
For the molecule `O=c1[nH]cccc1-c1nccc(C2(c3ccccc3Cl)CCNCC2)n1`, the “Percent Effect” value was -5.024%.
The same measure for `Cc1ccc(CN2CCN(c3nc4c(s3)c(C)nn4C)C(C)C2=O)cc1` (stereo not given): 68.91%; for `CN(Cc1cccc(C#N)c1)c1ncc(C(N)=O)cc1Cl`: -70.4%.
Take `COc1nc2c(cc1C(=O)N1CCCCC1c1ccccn1)CCC2` (stereo not given): the “Percent Effect” value is reported as -121.2%.
On to `COc1ccc(-n2ncc(C(C)NC3Cc4ccccc4C3)c2C)cc1` (stereo not given), for which the “Percent Effect” value is recorded as 1.566%.
For the molecule `Cn1c(CN2CCOCC2)cc(=O)c(O)c1CN1CCCC1`, the “Percent Effect” value is recorded as -211.8%.
For `Cc1nc(N2CCCC2)nc2c1CCN(C(=O)NC(C)C)CC2`, the “Percent Effect” value was 3.788%.
Turning to `CC(C)c1nn(C)c(N(C)C)c1CNC1CCOc2ccccc21` (stereo not given), the “Percent Effect” value is -13.52%.
Take `Cl.N#Cc1ccc(CNCC2(c3ccccc3)CCOCC2)cc1`: the “Percent Effect” value turned out to be 82.55%.
Consider `COc1ccc2c(c1)OCC(CNC(=O)c1ccc3[nH]nnc3c1)C2` (stereo not given), for which the “Percent Effect” value is -64.67%.
As for `COc1cccc(CN2CCC3(CC(Nc4ccncn4)C3)C2)c1F` (stereo not given), the “Percent Effect” value is -62.87%.
The same measure for `Cc1ccc(OCCC(=O)N2CCOCC2c2ncon2)cc1C` (stereo not given): -113.3%.
Then `Cc1ccc(Sc2ccc(CN3CCC4(CCCNC4=O)C3)o2)cc1` (stereo not given), with 71.68%.
Turning to `CS(=O)(=O)c1ccc(CNC(=O)NCc2cc[nH]n2)cc1`, the “Percent Effect” value is recorded as -45.13%.
With `O=C(NCCc1cccs1)NC1CCN(c2ncccn2)CC1`, the “Percent Effect” value is listed as -296.1%.
`Cc1nc(CN(C)C2CCN(CC3CCOCC3)C2)no1` (stereo not given): the “Percent Effect” value is reported as -100.7%.
For `COC(=O)c1cccc(C(=O)N(C)Cc2cccc(F)c2)c1`, the “Percent Effect” value is recorded as -135.6%.
In the case of `CCCc1nc2c(c(C)c(C)n2Cc2ccncc2)c(N)c1CC`, the “Percent Effect” value was 59.32%.
The same measure for `Cn1cc(C2=CCN(CCCOc3ccc(C(N)=O)cc3)CC2)cn1`: -65.42%.
Consider `COc1ccc2c(c1)C(NCCc1ccccn1)CCCO2` (stereo not given), for which the “Percent Effect” value came out at 57.17%.
The same measure for `CC(NC(=O)NCC1(c2ccc(Cl)cc2)CC1)c1nncn1C` (stereo not given): -41.57%.
Turning to `COc1ccc(F)c(CN2CCCC(O)(CNCc3ccon3)C2=O)c1` (stereo not given), the “Percent Effect” value is reported as -23.9%.
Turning to `CCOc1ccc2nc(CN3CCC(CN)C3)ccc2c1` (stereo not given), the “Percent Effect” value is given as 85.08%.
The same measure for `Fc1ccc(CN2CCOCC3(CCN(Cc4nccs4)C3)C2)cc1.O=C(O)C(F)(F)F.O=C(O)C(F)(F)F` (stereo not given): -2.709%; for `CCOC[C@@]12CCC[C@@H]1CN(C(=O)c1ccc(OC)cc1)C2`: -67.65%.
Then `OCCN1CCN(Cc2coc(-c3cccc(F)c3)n2)CC1`, with -200.4%; and `COc1cc(CNC(C)c2cccc(Cl)c2)cc(OC)c1OC` (stereo not given), with 62.46%.
Take `O=C(C(CNCc1cccs1)c1ccccc1)N1CCOCC1` (stereo not given): the “Percent Effect” value is listed as 4.238%.
As to `Cc1ccc(C)n1-c1c(C(=O)NCC(c2ccsc2)N(C)C)cnn1C` (stereo not given), the “Percent Effect” value is listed as -29.69%.
In the case of `CC1CCCN(C(=O)Nc2ccc(F)c(C(N)=O)c2)C1` (stereo not given), the “Percent Effect” value is reported as -56.74%.
Regarding `CC(C)NC(=O)[C@H](C)NC(=O)N1CCN(c2ccc(Cl)cc2)CC1`, the “Percent Effect” value is listed as -40.36%.
Consider `N#Cc1cccc(CNC(=O)Nc2cccnc2N2CCCC2)c1`, for which the “Percent Effect” value is -57.4%.
On to `O=S1(=O)CCC(S(=O)(=O)c2cccc(S(=O)(=O)N3CCCCCC3)c2)C1` (stereo not given), for which the “Percent Effect” value turned out to be -52.35%.
